One may read the % Inhibition as the change of the read-out against control, counted positive when it falls.

The campaign covered roughly 150,000 compounds. About 540 (0.36%) showed an effect of 50% or more. Only a selection was taken, and strong results are over-represented in it overall.

The values that follow come from ChEMBL document CHEMBL5308541, “MAIP: An Open-Source Tool to Enrich High-Throughput Screening Output and Identify Novel, Druglike Molecules with Antimalarial Activity” (ACS Med Chem Lett, 2023).

The assay concerns Plasmodium falciparum. As to the kind of experiment: Primary screen in NF54 nanoGlo assay, in single point, at 2uM, 72h; a lower Z score goes with more inhibition. It is filed as functional, Erythrocyte. The conditions noted are these: timepoint 72 hour.
`COc1ccc2[nH]c(CN3CCC[C@H](N4CCN(c5ccccc5)CC4)C3)c(C)c2c1`: the “% Inhibition” value is listed as -4% and the Z score turned out to be 0.66.
As for `C[C@@H](c1cccc(-c2nc3cc(C#N)ccc3[nH]2)c1)N(C)C`, the “% Inhibition” value is reported as 27% and the Z score is reported as -4.6.
Take `Cc1csc(=O)n1Cc1nnc(C(C)C)o1`: the “% Inhibition” value is given as -8% and the Z score was 1.5.
In the case of `Cc1cnccc1NCCNCc1nc2ccccc2[nH]1`, the “% Inhibition” value is given as -2% and the Z score amounted to 0.37.
`Cc1cnccc1NCCNCc1ccc(OC(C)C)c(Cl)c1`: the “% Inhibition” value is recorded as 79% and the Z score is listed as -17.03.
`CCN1CCN([C@H]2CCN(c3ccnc4ccncc34)C2)CC1`: the “% Inhibition” value was 96% and the Z score was -14.59.
As to `CCN1CCN([C@H]2CCN(c3nccc4nccnc34)C2)CC1`, the “% Inhibition” value came to 2% and the Z score is recorded as -0.37.
In the same order, the values of `CCN(C)CC(O)CN1CCC(Oc2cccnc2N2CCCC2)C1` (stereo not given) are -5% and 1.05.
On to `COc1ccc2nc(C)cc(NCc3cccc(NC(=O)c4ccco4)c3)c2c1`, for which the “% Inhibition” value came to 93% and the Z score is listed as -18.52.
With `CN(C)Cc1cccc(CCNCc2csc(-c3ccc(C(F)(F)F)cc3)n2)c1`, the “% Inhibition” value turned out to be 51% and the Z score is listed as -11.09.
Regarding `CN1CC(=O)N2C[C@@H](NC(=O)c3cccc(-c4ccc(N)nc4)c3)C[C@H]2C1=O`, the “% Inhibition” value is -16% and the Z score came out at 2.42.
Taken in the same sequence, the figures for `Cc1ccc2nc(-c3cccc(NC(=O)c4ccc(OC(F)(F)F)c(Cl)c4)c3)[nH]c2n1` were 57% and -12.27.
For `Cc1n[nH]nc1C(=O)Nc1ccc2[nH]c(-c3cccc(F)c3)nc2c1`, the “% Inhibition” value was found to be 1% and the Z score is -0.2.
For `CNC(=O)[C@@H]1CC2(CCN(CC3CCCCC3)CC2)CN1c1ccc(C#N)c(C(F)(F)F)c1`, the “% Inhibition” value was -15% and the Z score was 2.59.
As to `N#Cc1ccc(N2C[C@H](COCC3CC3)C3(CCN(Cc4cccc(O)c4)CC3)C2)cc1C(F)(F)F`, the “% Inhibition” value turned out to be 82% and the Z score is recorded as -14.34.
